Measured values taken from PubChem BioAssay AID1159580 (chemical genetic matrix, 2015).
About 2,000 (36%) of roughly 5,500 compounds were called active. Inconclusive results (about 18%) are left out. Cut-off read from the data, not from the text of the source: active = normalized growth mostly below about 0.91 (no sharp cut-off); inconclusive = no clear call, values can overlap the other calls; inactive = mostly above about 0.92. The list shows a part of the results.

Experiment: chemical genetic growth profiling, strain panel (AID 1159580);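 note: tested at 20 µM; growth read once vehicle control cultures reached saturation at 30 °C; 1 = growth at the plate median or of vehicle wells; lower values mean less growth of the strain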
Details: growth OD

Measured: normalized growth

COc1ccc(C2Sc3ccccc3N(CCN(C)C)C(=O)C2OC(C)=O)cc1 (stereo not given)
inactive: S. cerevisiae deletion strains, locus YKL009W, strain mrt4, active compounds read low 1.04 | S. cerevisiae deletion strains, locus YKL068W, active compounds read low 1.02 | S. cerevisiae deletion strains, locus YKL085W, strain MDH1 (second series), active compounds read low 1.03 | S. cerevisiae deletion strains, locus YKL085W, strain MDH1, active compounds read low 1.03 | S. cerevisiae deletion strains, locus YKL160W, strain elf1, active compounds read low 0.972 | S. cerevisiae deletion strains, locus YKL190W, strain CNB1, active compounds read low 0.994 | S. cerevisiae deletion strains, locus YKR001C, strain vps1, active compounds read low 1.04 | S. cerevisiae deletion strains, locus YKR026C, strain gcn3, active compounds read low 0.931 | S. cerevisiae deletion strains, locus YKR091W, strain srl3, active compounds read low 0.983 | S. cerevisiae deletion strains, locus YLL001W, strain dnm1, active compounds read low 0.944 | S. cerevisiae deletion strains, locus YLL026W, active compounds read low 0.983 | S. cerevisiae deletion strains, locus YLL041C, strain sdh2, active compounds read low 0.956 | S. cerevisiae deletion strains, locus YLR027C, strain aat2, active compounds read low 0.974 | S. cerevisiae deletion strains, locus YLR039C, strain RIC1, active compounds read low 1.04 | S. cerevisiae deletion strains, locus YLR058C, strain SHM2, active compounds read low 1.01 | S. cerevisiae deletion strains, locus YLR102C, strain apc9, active compounds read low 1.04 | S. cerevisiae deletion strains, locus YLR113W, strain HOG1, active compounds read low 1.01 | S. cerevisiae deletion strains, locus YLR221C, strain rsa3, active compounds read low 0.989 | S. cerevisiae deletion strains, locus YLR258W, strain gsy2, active compounds read low 0.974 | S. cerevisiae deletion strains, locus YLR262C, strain YPT6 (second series), active compounds read low 0.977 | S. cerevisiae deletion strains, locus YLR262C, strain YPT6, active compounds read low 1.04 | S. cerevisiae deletion strains, locus YLR268W, strain sec22, active compounds read low 1.03 | S. cerevisiae deletion strains, locus YLR320W, strain mms22, active compounds read low 1.02 | S. cerevisiae deletion strains, locus YLR330W, strain CHS5, active compounds read low 1.01 | S. cerevisiae deletion strains, locus YLR342W, strain FKS1 (second series), active compounds read low 1.02 | S. cerevisiae deletion strains, locus YLR342W, strain FKS1, active compounds read low 0.979 | S. cerevisiae deletion strains, locus YLR357W, strain rsc2, active compounds read low 0.922 | S. cerevisiae deletion strains, locus YLR370C, strain arc18, active compounds read low 0.973 | S. cerevisiae deletion strains, locus YLR371W, strain rom2, active compounds read low 1.03 | S. cerevisiae deletion strains, locus YLR384C, strain iki3, active compounds read low 0.941 | S. cerevisiae deletion strains, locus YLR418C, strain cdc73, active compounds read low 1.06 | S. cerevisiae deletion strains, locus YML016C, strain PPZ1, active compounds read low 1.01 | S. cerevisiae deletion strains, locus YML032C, strain rad52, active compounds read low 1.06 | S. cerevisiae deletion strains, locus YML120C, strain ndi1, active compounds read low 0.982 | S. cerevisiae deletion strains, locus YML124C, strain tub3, active compounds read low 1.03 | S. cerevisiae deletion strains, locus YMR058W, strain fet3, active compounds read low 0.986 | S. cerevisiae deletion strains, locus YMR078C, strain ctf18, active compounds read low 1.04 | S. cerevisiae deletion strains, locus YMR125W, strain sto1, active compounds read low 0.896 | S. cerevisiae deletion strains, locus YMR129W, active compounds read low 0.975 | S. cerevisiae deletion strains, locus YMR205C, strain PFK2, active compounds read low 0.98 | S. cerevisiae deletion strains, locus YMR223W, strain ubp8, active compounds read low 1.04 | S. cerevisiae deletion strains, locus YMR231W, strain pep5, active compounds read low 0.965 | S. cerevisiae deletion strains, locus YMR263W, strain SAP30, active compounds read low 1 | S. cerevisiae deletion strains, locus YMR307W, strain GAS1, active compounds read low 1.07 | S. cerevisiae deletion strains, locus YNL067W, strain RPL9B, active compounds read low 1.02 | S. cerevisiae deletion strains, locus YNL071W, strain lat1, active compounds read low 0.998 | S. cerevisiae deletion strains, locus YNL128W, strain TEP1, active compounds read low 1.02 | S. cerevisiae deletion strains, locus YNL153C, strain GIM3, active compounds read low 1.01 | S. cerevisiae deletion strains, locus YNL183C, strain NPR1, active compounds read low 0.953 | S. cerevisiae deletion strains, locus YNL209W, strain ssb2, active compounds read low 0.973 | S. cerevisiae deletion strains, locus YNL233W, strain BNI4, active compounds read low 1.01 | S. cerevisiae deletion strains, locus YNL250W, strain rad50, active compounds read low 1.07 | S. cerevisiae deletion strains, locus YNL271C, strain bni1, active compounds read low 1.04 | S. cerevisiae deletion strains, locus YNL298W, strain CLA4, active compounds read low 1.06 | S. cerevisiae deletion strains, locus YNL307C, strain MCK1, active compounds read low 1.05 | S. cerevisiae deletion strains, locus YNL322C, strain KRE1 (second series), active compounds read low 0.974 | S. cerevisiae deletion strains, locus YNL322C, strain KRE1, active compounds read low 1.01 | S. cerevisiae deletion strains, locus YNR049C, strain mso1, active compounds read low 0.977 | S. cerevisiae deletion strains, locus YNR052C, strain pop2, active compounds read low 1.05 | S. cerevisiae deletion strains, locus YOL006C, strain TOP1, active compounds read low 1.07 | S. cerevisiae deletion strains, locus YOL012C, strain htz1 1.17 | S. cerevisiae deletion strains, locus YOL147C, strain pex11, active compounds read low 1.04 | S. cerevisiae deletion strains, locus YOR001W, strain rrp6, active compounds read low 0.945 | S. cerevisiae deletion strains, locus YOR061W, strain CKA2, active compounds read low 1.01 | S. cerevisiae deletion strains, locus YOR069W, strain VPS5, active compounds read low 1.01 | S. cerevisiae deletion strains, locus YOR070C, strain gyp1, active compounds read low 0.989 | S. cerevisiae deletion strains, locus YOR080W, strain dia2, active compounds read low 0.973 | S. cerevisiae deletion strains, locus YOR083W, strain WHI5, active compounds read low 0.976 | S. cerevisiae deletion strains, locus YOR106W, strain vam3, active compounds read low 0.903 | S. cerevisiae deletion strains, locus YOR136W, strain idh2, active compounds read low 1.04 | S. cerevisiae deletion strains, locus YOR144C, strain elg1, active compounds read low 1.04 | S. cerevisiae deletion strains, locus YOR184W, strain ser1, active compounds read low 1.07 | S. cerevisiae deletion strains, locus YOR231W, strain MKK1, active compounds read low 1.01 | S. cerevisiae deletion strains, locus YOR265W, strain rbl2, active compounds read low 0.974 | S. cerevisiae deletion strains, locus YOR270C, strain vph1, active compounds read low 0.902 | S. cerevisiae deletion strains, locus YOR290C, strain snf2, active compounds read low 0.998 | S. cerevisiae deletion strains, locus YOR316C, strain cot1, active compounds read low 1.03 | S. cerevisiae deletion strains, locus YPL051W, strain arl3, active compounds read low 0.977 | S. cerevisiae deletion strains, locus YPL055C, strain LGE1, active compounds read low 1.04 | S. cerevisiae deletion strains, locus YPL078C, strain atp4, active compounds read low 0.943 | S. cerevisiae deletion strains, locus YPL106C, strain sse1, active compounds read low 0.976 | S. cerevisiae deletion strains, locus YPL240C, strain hsp82, active compounds read low 0.972 | S. cerevisiae deletion strains, locus YPL241C, strain CIN2, active compounds read low 1.01 | S. cerevisiae deletion strains, locus YPL256C, strain CLN2, active compounds read low 0.991 | S. cerevisiae deletion strains, locus YPR119W, strain clb2, active compounds read low 1.03 | S. cerevisiae deletion strains, locus YPR141C, strain kar3, active compounds read low 1.06 | S. cerevisiae deletion strains, locus YPR163C, strain tif3, active compounds read low 1.05 | S. cerevisiae deletion strains, locus YPR167C, strain met16, active compounds read low 1.04 | S. cerevisiae deletion strains, strain wtn01, active compounds read low 1.03 | S. cerevisiae strains, strain wild type, active compounds read low 1.01
